Measured values: PubChem BioAssay (NCI)
The panel holds about 83,000 compounds, 20% with a hit somewhere; the sample as a whole holds those more often.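 Results are percent growth after 48 hours of single-concentration exposure. 100 means growth as in untreated cells, lower positive values show inhibition; negative values down to -100 show cell death.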 Unmarked numbers belong to inactive results. Activity calls are given as the source filed them. How the source made its calls: active means growth percent below 10; inactive means the rest.

Key:
Experiment in all cases: NCI-60 one-dose screen, 48 h (100 = growth as untreated, 0 = no growth, -100 = all killed)
Details in all cases: 10 µM unless noted
NCI-H23 lung = system: NCI-H23 lung
NCI-H226 lung = system: NCI-H226 lung
NCI-H322M lung = system: NCI-H322M lung
HOP-62 NSCLC = system: HOP-62 NSCLC
NCI-H460 lung = system: NCI-H460 lung
HOP-92 NSCLC = system: HOP-92 NSCLC
NCI-H522 lung = system: NCI-H522 lung
A549/ATCC NSCLC = system: A549/ATCC NSCLC
786-0 renal = system: 786-0 renal
COLO 205 colon = system: COLO 205 colon

| SMILES | growth (NCI-H23 lung) | growth (NCI-H226 lung) | growth (NCI-H322M lung) | growth (HOP-62 NSCLC) | growth (NCI-H460 lung) | growth (HOP-92 NSCLC) | growth (NCI-H522 lung) | growth (A549/ATCC NSCLC) | growth (786-0 renal) | growth (COLO 205 colon) |
| --- | --- | --- | --- | --- | --- | --- | --- | --- | --- | --- |
| Nc1nc(Nc2ccc(F)cc2)nn1C(=O)c1cc(Cl)ccc1Cl | 71.9% | 80.9% | 66.4% | 85.4% | 69.4% | 75.1% | 87.8% | 75.2% | 72.9% | 83.8% |
| COc1c(F)cc(-n2c(C(=O)N3CC(F)C3)cc3cccnc32)cc1F | 94.1% | 96.2% | 95.1% | 97.8% | 106% | 82.7% | 91.2% | 113% | 103% | 118% |
| C=CCOc1ccc(/C=C2\SC(=S)N(CCc3ccc(O)cc3)C2=O)cc1 | 104% | 91.6% | 95.2% | 106% | 97.4% | -2.76% (active) | 11% | 88.8% | 100% | 114% |
| C=C(C)[C@@H]1CC[C@]2(C(=O)N3CCN(C)CC3)CC[C@]3(C)[C@H](CC[C@@H]4[C@@]5(C)CC(CCCNC(C)=O)(CCCNC(C)=O)[C@H](OC(C)=O)C(C)(C)[C@@H]5CC[C@]43C)[C@@H]12 | 98.2% | 99.1% | 105% | 103% | 99.5% | 98.2% | 96.3% | 102% | 99.8% | 106% |
| O=C(CC1(O)C(=O)Nc2ccc(Br)cc21)c1ccc(Cl)cc1 (stereo not given) | 96.8% | 80.1% | 105% | 88.7% | 106% | 86.1% | 81% | 90.5% | 114% | 109% |
| COc1ccc2c(c1)c(C(=O)c1nc(-c3cn(C)c4ccccc34)no1)cn2C | 94.6% | 83% | 86.5% | 92.5% | 101% | 110% | 69.6% | 90.7% | 107% | 97.7% |
| N#CC1=C(N)Oc2c(sc3c(Br)cccc23)C1c1ccccn1 (stereo not given) | 53.3% | 41.2% | 51.1% | 30.9% | 20.4% | 35.3% | -14.1% (active) | 40.1% | 27.2% | 6.4% (active) |
| Cc1ccc(/C=C2\COc3ccc(O)c(O)c3C2=O)cc1 | 29.1% | 61.5% | 31.3% | -1.56% (active) | 8.32% (active) | -18% (active) | -74.8% (active) | 27.4% | -71% (active) | 30.2% |
| O=C(Nc1ccc(F)cc1)c1cc2cc(Nc3nc(-c4ccccc4)nc4ccccc34)ccc2oc1=O | 90.1% | 102% | 100% | 84.2% | 113% | 103% | 97.6% | 92.5% | 98.4% | 123% |
| C=CCN1C=CC(=O)[C@H](O[Si](C)(C)C(C)(C)C)[C@@H]1/C=C/c1ccccc1 | -71.6% [100 µM] (active) | -65.3% [100 µM] (active) | -59.2% [100 µM] (active) | -88.9% [100 µM] (active) | -49.3% [100 µM] (active) | -89.7% [100 µM] (active) | -39.1% [100 µM] (active) | -40.4% [100 µM] (active) | -88.2% [100 µM] (active) | -64% [100 µM] (active) |
| Nc1ncc(-c2ccc3ncnc(N4CCc5ccc(Cl)cc54)c3c2)cc1C(F)(F)F | 35.4% | 20.5% | 7.25% (active) | 17.3% | 18.1% | -7.6% (active) | 14.1% | 13.5% | 8.59% (active) | 7.3% (active) |
| CC1=C2[C@@H](CC1)[C@]1(C)O[C@@](C3CC3)(C[C@H]1OC(=O)CO)[C@H]2OC(=O)/C=C/c1ccccc1 | 103% | 86.7% | 82.2% | 89.6% | 90.7% | 82.2% | 88.4% | 79% | 73.2% | 116% |
| Cc1oc2c(Cc3ccc(NC(=O)c4ccc(Cl)cc4)cc3)ncnc2c1C(=O)NO | 97.2% | 86.4% | 93.1% | 101% | 97.3% | 125% | 70.7% | 88.5% | 95% | 107% |
| COCCn1cc(-c2nc(-c3cn(CCOC)c4ncccc34)cs2)c2ccccc21 | 56.2% | 87.3% | 59.2% | 67.8% | 56.6% | 66.4% | 53.4% | 70.8% | 82.9% | 18.8% |
| CC12OC(CC(O)C1O)n1c3ccccc3c3c4c(c5c6ccccc6n2c5c31)C(=O)N(CCN1CCOCC1)C4=O (stereo not given) | -6.63% (active) | -35.6% (active) | 14.5% | -11.7% (active) | -12.5% (active) | 19.6% | -16.3% (active) | -31.8% (active) | 1.94% (active) | -2.3% (active) |
| COc1cc(-c2[nH]ncc2Nc2ccc(Cl)cc2)cc(OC)c1OC | 55.5% | 73.2% | 64.2% | 50.1% | 73.6% | 60% | 51.5% | 67.6% | 64.3% | 107% |
| Cc1c(O)c(O)cc2c3c(oc12)CC(c1ccc2c(c1)OCO2)CC3=O (stereo not given) | 83.4% | 81.2% | 90.1% | 75.2% | 93.7% | -37.4% (active) | 53.3% | 93.8% | 100% | 103% |
| CCCCCCCCN(CCCCCCCC)CC(O)c1cc(Cl)ccc1OC (stereo not given) | 56% | 62% | 94.7% | 80.8% | 62.6% | 66% | 68% | 83.9% | 72.7% | 55.5% |
| CCN(c1cc(-c2ccc(CN3CCC(/C=C/S(=O)(=O)c4ccccc4)CC3)cc2)cc(C(=O)NCc2c(C)cc(C)[nH]c2=O)c1C)C1CCOCC1 | 81.4% | 78.3% | 85.1% | 82.8% | 83.8% | 24.3% | 77.7% | 66.1% | 71.1% | 99.8% |
| O=C(Nc1ccc2ncsc2c1)c1csc(Nc2ccc3[nH]ncc3c2)n1 | 62% | 59% | 51.5% | 61.7% | 19.5% | 67.5% | 24.7% | 44.3% | 42.8% | 31.2% |
| Cc1c(CC(=O)OCCO)cc(-c2ccc(Cl)cc2)n1-c1ccccc1 | 82.3% | 93.9% | 106% | 95% | 104% | 97.4% | 82.6% | 94% | 102% | 109% |
| Cc1ccc(Cl)cc1N1CCN(C(=O)[C@@H]2C[C@@H]2c2ccc(F)cc2)CC1 | 84.2% | 73.6% | 93% | 100% | 99.7% | 74.9% | 69.3% | 77.7% | 93.6% | 107% |
| COc1cc2nc3cc([N+](=O)[O-])ccc3c(NCCNCC(C)(C)O)c2cc1OC | -34.1% (active) | -4.58% (active) | -3.78% (active) | -23% (active) | -38.7% (active) | -45.6% (active) | -40.3% (active) | -9.76% (active) | 2.27% (active) | -70.1% (active) |
| Cn1cc(-c2csc(-c3cn(CCOC(N)=O)c4ccccc34)n2)c2cccnc21 | 81.2% | 86.4% | 90.8% | 74.5% | 82.4% | 83.1% | 24.2% | 67.4% | 87.4% | 77.6% |
